# aSyn UTR inh – MLPCN primary screen, SNCA 5' untranslated region | alpha-synuclein 5'UTR reporter, inhibitor activity | inhibition, % (tested at 7.5 µM) | 0.82% of 300,000 active; in the data active means inhibition above about 60%;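 further: H4 neuroglioblastoma cells stably carrying SNCA 5'UTR luciferase fusion; 0% = DMSO wells and 100% = positive control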
# HIF activator – HIF pathway transcriptional activation | activation, % at 7.5 µM (by protocol) | 0.32% of 300,000 active | AID 1910 | U2OS HRE-luciferase reporter, luminescence; normalized: DMSO 0%, desferrioxamine 100%;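 active means mean activation of at least 10% of the iron chelator positive control signal, with at least half of replicates also reaching 10%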
# KLF5 inhibitor – kruppel-like factor 5 inhibition; AID 1700; inhibition, % at 5 µM; 0.23% of 290,000 active; DLD-1 KLF5 promoter-luciferase reporter, luminescence;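 active means inhibition above a per-plate limit of that plate's mean compound inhibition plus 3 SD, cut at about 60% in these data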;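 further: 0% = DMSO wells and 100% = LY294002 at 200 µM; higher means less KLF5 promoter-driven luciferase light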
# Wee1 stabilizer – inhibitors of human Wee1 degradation; P30291; HeLa Luc-Wee1K328M stability, luciferase luminescence; 100% = proteasome inhibitor MG132 effect; reporter increase, % at 5 µM; 1.2% of 220,000 active;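 active means activation above the mean of all tested compounds plus 3 SD, set per screening run, cut at about 8.8% in these data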;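 further: cells exposed to compound for 20 h before luminescence read; 0% = DMSO alone and 100% = MG132 at 30 µM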
# Target sequence (P30291 whole entry K328M): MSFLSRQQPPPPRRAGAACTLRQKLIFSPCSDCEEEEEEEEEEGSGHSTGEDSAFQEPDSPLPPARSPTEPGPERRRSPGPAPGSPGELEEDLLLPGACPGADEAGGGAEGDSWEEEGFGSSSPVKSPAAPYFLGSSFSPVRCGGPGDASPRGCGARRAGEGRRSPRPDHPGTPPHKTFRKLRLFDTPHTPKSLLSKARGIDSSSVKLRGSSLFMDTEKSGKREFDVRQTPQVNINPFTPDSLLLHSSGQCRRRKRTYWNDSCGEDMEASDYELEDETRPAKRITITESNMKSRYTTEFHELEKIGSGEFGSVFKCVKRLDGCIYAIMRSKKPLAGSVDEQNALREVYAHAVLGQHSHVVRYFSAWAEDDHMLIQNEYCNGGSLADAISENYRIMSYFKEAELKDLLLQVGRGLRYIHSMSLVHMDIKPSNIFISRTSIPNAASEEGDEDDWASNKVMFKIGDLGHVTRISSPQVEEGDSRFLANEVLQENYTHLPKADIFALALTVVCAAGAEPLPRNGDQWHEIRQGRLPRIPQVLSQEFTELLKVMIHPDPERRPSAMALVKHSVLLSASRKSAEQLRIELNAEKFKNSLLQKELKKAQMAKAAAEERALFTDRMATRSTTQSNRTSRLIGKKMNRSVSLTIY
# Platelet DG rel – modulates dense granule release in human platelets. human platelet-rich plasma, SFLLRN dense granule ATP release, luminescence. inhibition, %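 (compounds screened at 7.5 µM in platelet-rich plasma)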. 0.22% of 300,000 active;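 active means mean replicate score, as percent of positive control, at or above 50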
# Active calls of the source: *; ? = inconclusive; · = not tested or not shown. Rows were chosen to be rich in hits. Some 2.1% of all compounds tested hit in one or more screens of this group.
SMILES,aSyn UTR inh,HIF activator,KLF5 inhibitor,Wee1 stabilizer,Platelet DG rel
CCC1CCc2sc(C(=O)O)cc2C1 (centres undefined),-0.4,64.9*,12.1,0.8,-7.2
O=C(Cc1cccc2ccccc12)Nc1ccc(-c2cc3ccccc3oc2=O)cc1,65.1*,-0.8,25.2,1.5,7.5
Fc1ccc2nc(Nc3ccccc3)sc2c1,-172.4,4.0,-144.2,10.6*,18.1
CC(=O)Nc1ccc2nc(NC(=O)COc3ccccc3C)sc2c1,-40.0,11.7*,-34.0,3.1,10.6
C/C=C/C=C\C(=O)Nc1cccc(C2=NOC3(C2)C[C@@H](C(N)=O)N(C(=O)c2cc([N+](=O)[O-])cc([N+](=O)[O-])c2)C3)c1 (some centres undefined),-10.2,0.0,·,·,0.7
Cc1ccc(C(=O)c2c(C)oc3c2C(=O)C(=O)c2ccccc2-3)cc1,-21.2,3.1,-20.2,-1.8,-4.4
Cc1nc(NCCC(C)C)c2nnn(Cc3ccccc3)c2n1,25.7,-1.2,-0.4,·,-1.7
CCOC(=O)c1cc2cc([N+](=O)[O-])ccc2oc1=O,-10.3,-0.1,2.3,2.2,58.6*
Cc1ccc(C(=O)NC(=S)Nc2ccc(-c3cc4ccccc4oc3=O)cc2)c(C)c1,88.3*,-0.9,3.2,1.3,3.4
CCOC(=O)c1c(C)[nH]c(C)c1S(=O)(=O)N1c2ccccc2CC1C (centres undefined),-1.1,31.5*,4.8,·,6.2
CCN(CC)c1ccc2c(c1)OC(N)=C(C#N)C2c1cccnc1 (centres undefined),75.3*,2.4,19.4,0.1,-6.9
CN(C)CCCNS(=O)(=O)c1ccc(N2CCC(c3ccc(Cl)cc3)=N2)cc1,?,-7.9,-46.2,0.2,-5.6
CC(C)c1ccc(-c2nnn(CCC(=O)O)n2)cc1,118.0*,-7.0,33.1,-2.0,-1.8
CCc1ccc(S(=O)(=O)N/N=C\c2ccc3c(c2)OCO3)cc1,-16.9,-0.3,-27.3,·,-1.1
COc1cc(/C=N/NC(=O)C(=O)Nc2ccccn2)ccc1O,-4.5,-0.1,9.1,-3.4,6.2
CC(Sc1nnc(-c2cccs2)n1Cc1ccccc1)C(=O)NCc1ccc2c(c1)OCO2 (centres undefined),0.2,-0.6,-42.1,10.4*,1.0
COc1cc(/C=N/NC(=O)c2cc(-c3cccn3C)n[nH]2)cc(OC)c1OC,-71.4,7.3,-1.0,1.0,-8.6
N#CC1=C(N)SC(N)=C(C#N)C1c1ccc([N+](=O)[O-])cc1,-10.7,0.5,1.1,10.4*,-4.6
COc1ccc(N2C(=O)CSC23C(=O)N2CCCc4cccc3c42)cc1 (centres undefined),14.8,-0.3,-26.2,-2.2,-1.9
Oc1c(C(Nc2cccc(C(F)(F)F)c2)c2ccncc2)ccc2cccnc12 (centres undefined),81.9*,23.6*,6.6,-2.0,-1.8
CCOC(=O)c1c(-c2ccc(C)o2)csc1NC(=O)CSc1nnc(C)s1,-19.2,-0.3,15.6,8.5,-10.3
COc1ccc(C(=O)N2CCN(c3ncnc4c(-c5ccccc5)nsc34)CC2)cc1,14.9,0.3,-4.2,-2.2,0.7
Cc1ccc(S(=O)(=O)N2CCN(S(=O)(=O)N3CCC(C)CC3)CC2)c(C)c1,11.5,-0.3,2.5,·,-7.1
Cc1nn(Cc2ccccc2Cl)c2sc(C(=O)Nc3nccs3)cc12,6.1,-0.7,-24.4,-1.0,-4.2
COc1cccc(/C=N/Nc2nc3ccccc3n3cnnc23)c1,36.1,360.2*,-26.1,0.2,4.4
SMILES,aSyn UTR inh,HIF activator,KLF5 inhibitor,Wee1 stabilizer,Platelet DG rel
Cc1ccccc1CS(=O)(=O)Cc1ccc(C(=O)NC2CCCCC2)o1,26.9,-0.2,-4.3,·,-7.0
Cc1cccc(C)c1OCCCCN1CCCCC1,0.4,-1.6,-29.4,·,15.6
CC(=O)Nc1ccc(S(=O)(=O)NC2=C(N3CCN(C)CC3)C(=O)c3ccccc3C2=O)cc1,70.6*,-0.8,-22.1,·,0.9
O=C(NNC(=O)c1ccccc1OCc1ccc(F)cc1)c1ccccc1O,67.5*,4.8,41.3,·,3.0
COc1cccc(/C=N/Nc2cc(-n3nc(C)cc3-c3ccccc3)ncn2)c1O,110.2*,51.8*,-37.6,-1.4,32.2
Cc1cc(N2CCN(Cc3nc(-c4ccc(Cl)cc4)oc3C)CC2)cc(C)n1,-4.8,-1.0,-13.0,-1.9,-2.0
O=C(N/N=C/c1cccs1)c1n[nH]c2c1CCC2,67.9*,-1.9,-71.0,5.9,14.6
CC1CN(c2ccc([N+](=O)[O-])c(NCCOc3ccccc3)c2)CC(C)N1 (centres undefined),-20.8,0.2,-34.9,·,14.8
NC(=S)N=Nc1c(O)n(Cc2ccc(Br)cc2)c2ccccc12,64.4*,1.0,-5.3,3.8,-2.9
Cc1cc(-c2nnc(CCC(=O)NC(C)(C)C34CC5CC(CC(C5)C3)C4)o2)no1,-17.8,0.6,-30.5,·,1.0
CN(C)CC/C=C1\c2ccc(F)cc2Sc2cc(F)c(Cl)cc21,103.4*,-1.0,·,·,4.8
CC1CCc2nc(NC(=O)c3ccco3)sc2C1 (centres undefined),88.1*,-3.8,-9.3,0.3,10.6
CC(=O)OCCCN1c2ccccc2Nc2nnc(-c3ccccc3)cc21,-155.3,4.8,-118.0,9.1*,-2.9
CC(C)c1onc(C(=O)Nc2sc3c(c2C#N)CCC3)c1[N+](=O)[O-],-41.8,191.3*,-20.7,-0.7,-11.0
O=C(c1ccc2c3n(nc2c1)-c1ccccc1CO3)N1CCCCC1,-9.9,-1.8,·,·,20.1
COc1cccc2sc(Nc3nnc(-c4ccccc4Cl)o3)nc12,66.3*,0.4,-18.9,8.0,10.8
CCOC(=O)N1CCN(C(=O)CNS(=O)(=O)c2c(C)cc(C)cc2C)CC1,14.0,1.1,-17.5,·,-0.5
COc1ccc(C(=O)N2CCN(CC(=O)N3CCOCC3)CC2)cc1,5.8,0.4,-36.5,·,5.3
COc1cccc(/C=N/NC(=O)c2cc3cc([N+](=O)[O-])ccc3s2)c1O,107.0*,·,-20.9,5.7,5.2
CCOc1ccc(-c2ncncc2-c2ccc(OC)c(OC)c2)c(O)c1,-2.5,-1.5,-36.3,·,3.3
Cc1cc(C)c2sc(N(CCCN(C)C)C(=O)c3ccc(S(=O)(=O)N4CCc5ccccc5C4)cc3)nc2c1,30.0,-3.4,·,·,8.5
CCOC(=O)c1c(CN(C)C)n(-c2ccccc2)c2cc(Br)c(OC)cc12,25.5,-8.8,4.7,0.2,1.9
CCn1c(SCC(=O)O)nc2ccccc21,-12.0,-0.3,-7.6,-3.4,-0.7
COc1ccc(NC(=O)c2nc(S(=O)(=O)Cc3cccc(C)c3)ncc2Cl)c(OC)c1,82.4*,-1.9,24.4,·,15.0
Cc1cc2c(cc1C)C(c1cc(Br)ccc1F)CC(=O)N2 (centres undefined),64.9*,-2.3,-38.0,0.3,4.2
CCOC(=O)C1=C(C)N=c2s/c(=C\c3ccc(O)c([N+](=O)[O-])c3)c(=O)n2C1c1ccccc1OC (centres undefined),5.0,-0.6,-3.0,·,8.8
O=C(O)c1ccccc1S,·,·,14.7,11.8*,·
CC(=O)c1sc(NC(=O)c2ccccc2)nc1-c1ccccc1,-139.0,1.8,-183.6,3.1,13.2
CC(C)C(=O)Nc1ncc2c(n1)CC(c1cccs1)CC2=O (centres undefined),22.8,0.0,-18.5,2.0,64.7*
CC(=O)Nc1ccc(S(=O)(=O)N2CCC(C(=O)N[C@@H](C)C(=O)NC3CCCC3)CC2)cc1,-24.1,-0.3,-22.2,·,-0.6
